# HCMV inh – inhibitors of human cytomegalovirus. HFF cells, HCMV-luciferase reporter, 72 h; active compounds read low. activity change, negative = inhibition, % at 57.5 µM. actives 4.5% (n = 410,000). AID 1259415; in the data active = activity change below about -60%; inconclusive = no clear call, values can overlap the other calls; inactive = above about -39%
#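 Compounds were evaluated in HFFs infected with an HCMV luciferase reporter virus (MOI 1 PFU/cell). Luciferase in lysates collected 72 h post infection served as the replication measure.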
# VACV mCherry inh – inhibitors of vaccinia virus infection (mCherry reporter signal) | Vaccinia virus mCherry reporter infection, fluorescence | Potency, µM (top dose mostly 36.5 µM), for the others: at the highest dose activity change, negative = inhibition, most hits filed as inhibitors | actives 0.63% (n = 310,000); calls by dose curve; tested in A549 cells; also: potency is read from the fitted curve at half-maximal effect; nearly all actives have a fitted effect of over 35% in size
# FMDV antiviral – blocks foot and mouth disease virus; FMDV antiviral cell-based qHTS; Potency, µM (highest dose often 57.9 µM), without a hit: at the highest dose activity change, negative = inhibition, usual class: inhibitors; actives 1.2% (n = 410,000); AID 1159524; calls by dose curve; tested in HEK293T cells; also: read-out not given here; potency is read from the fitted curve at half-maximal effect; nearly all actives have a fitted effect of over 45% in size
# Sm TGR block – inhibitors of Schistosoma mansoni thioredoxin glutathione reductase; Q962Y6; purified TGR, DTNB reduction, TNB absorbance 405 nm; Potency, µM (highest dose often 114 µM), for the others: at the highest dose activity change, negative = inhibition, actives largely listed as inhibitors; actives 3% (n = 360,000); AID 485364; also: potency is read from the fitted curve at half-maximal effect; nearly all actives have a fitted effect of over 60% in size
#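 First, TGR (20 nM dispensed) and NADPH were mixed with compound. Second, a 15 min room-temperature incubation followed. Third, further NADPH and then DTNB were added to start the reaction. Finally, TNB absorbance was monitored kinetically.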
# HCV inhibitor – blocks hepatitis C virus; Potency, µM (series often up to 41.8 µM), without a hit: top-dose activity change, negative = inhibition, actives largely listed as inhibitors; Huh7.5.1 HCVcc-Cre infection, luciferase reporter, 44 h; actives 3.4% (n = 340,000); also: potency is read from the fitted curve at half-maximal effect
#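 Compounds are dispensed onto cells plated 4 h earlier at 1,000 per well, with HCVcc-Cre virus (about 0.5 moi) added next. Following 44 h of culture, luminescent signal is measured for 15 sec after 15 min with substrate at room temperature.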
# Vaccinia Venus – vaccinia inhibition (Venus reporter) | Vaccinia virus Venus reporter expression, fluorescence | Potency, µM (doses to about 36.5 µM), inactives show at the highest dose activity change, negative = inhibition, most hits filed as inhibitors | actives 0.46% (n = 330,000) | AID 720580; calls by dose curve; tested in A549 cells; also: potency is read from the fitted curve at half-maximal effect; nearly all actives have a fitted effect of over 30% in size
# * hit, by the source's call; i = inactive; ? = inconclusive; nt = no result shown; + = active, no number; [ ] = another dose, or the depositor's remark. Only some compounds are listed: those with a hit (about 9.3% of all), similar ones and a draw of the others. Unless noted, calls follow the shape of the dose curve; as a rule, active = well fitted curve in the direction sought with a large enough effect; inconclusive = small, poorly fitted or top-dose-only effect, or another doubt; inactive = no such curve, though single readings can be large; an effect the other way counts as inactive or inconclusive. % is scaled to controls: 0 for no effect and ±100 for the full control effect.
SMILES,HCMV inh,VACV mCherry inh,FMDV antiviral,Sm TGR block,HCV inhibitor,Vaccinia Venus
Cc1ccc(S(=O)(=O)NC(=O)C2(C)CCN2C(=O)c2ccccc2CCc2ccccc2)nc1 (stereo not drawn),25,29%,-22%,nt,nt,1%
O=C(Nc1ccc(Cl)c(Cl)c1)c1cccc(S(=O)(=O)NCc2cccnc2)c1,-95*,28µM*,?,7%,14µM*,?
CN1C(=O)/C(=C/c2ccc(OC(=O)c3ccco3)cc2)SC1=S,-7,-3%,25%,5%,11%,0%
O=C(Cc1ccccc1)NCc1n[nH]c(=S)n1-c1ccc(Br)cc1,22,-7%,-3%,15%,14%,-13%
CCN(CC)S(=O)(=O)c1cccc(C(=O)NC(C(=O)Nc2nnc(C3CC3)s2)C(C)C)c1 (stereo not drawn),2,nt,21%,53%,-20%,nt
COCCNC(=O)c1cccc(OC2CCN(Cc3ccc(OC(F)F)cc3)CC2)c1,-22,-13%,?,8%,7.1µM*,-15%
Cc1c(O)ccc2c(CN(C)Cc3ccccc3)cc(=O)oc12,-67*,i,-17%,1%,-21%,-13%
FC(F)(F)c1ccccc1NC1=NCCCS1,-63*,13%,-11%,-3%,3%,1%
O=C(c1ccc(S(=O)(=O)N2CCOCC2)cc1)N(Cc1ccco1)Cc1cccs1,-3,-9%,-21%,-16%,-24%,-19%
Cc1cc(-c2nn(-c3ccccc3F)cc2CN2CCCC(C(N)=O)C2)c(C)s1 (stereo not drawn),-21,-5%,-4%,-9%,10%,-8%
OC1CCCN(c2c3c(nc4cc(-c5cccc(F)c5)nn24)CCCC3)C1 (stereo not drawn),5,i,24%,nt,6.3µM*,-18%
O=C(NCc1ccccc1Cl)c1ccc2c(c1)N(Cc1ccccc1)C(=O)CS2,-65*,-22%,23%,8%,nt,-20%
CCCCCC(=O)N1C[C@@H](n2cc(COC(=O)c3ccccc3)nn2)[C@H](O)C[C@@H]1c1ccccc1,-11,i,-11%,nt,nt,-22%
CCOC(=O)c1c(C)c(C(=O)N2CCN(C(=O)c3ccco3)CC2)c(C)n1C,9,i,14%,7%,0%,-11%
COc1ccc(-c2nnc(SCC(C)C)o2)cc1,63,18%,29%,10%,0%,-13%
Brc1ccc(-c2nn3c(-c4ccccn4)nnc3s2)o1,-8,nt,-8%,?,-7%,nt
Cc1c(OCC(=O)NCCCN2CCCC2=O)ccc2c3c(c(=O)oc12)CCCC3,+,nt,-23%,-23%,7%,nt
CC1CC(=O)C2=C(C1)Nc1ncnn1C2c1ccccc1 (stereo not drawn),1,nt,23%,17%,-1%,nt
O=C(NCc1cccnc1)c1ccc(COc2ccccc2Cl)cc1,-73*,nt,-26%,10%,?,nt
CCOC(=O)c1ccc(N2C(=O)c3n[nH]c(-c4cccs4)c3C2c2ccc(C(C)C)cc2)cc1 (stereo not drawn),-106*,-25%,?,2%,nt,-21%
CN(c1ccccc1)S(=O)(=O)c1ccc(Cl)c(C(=O)NCC(c2ccco2)N2CCCC2)c1 (stereo not drawn),-32,?,-6%,-19%,?,-25%
CC(C)=CCC12Oc3cc(O)ccc3C1(O)Oc1cc(O)c([C@H]3C=C(C)CC(c4ccc(O)cc4O)[C@H]3C(=O)c3ccc(O)cc3O)c(O)c1C2=O (stereo partly drawn),nt,-8%,-25%,nt,13µM*,-6%
O=C(CCNS(=O)(=O)c1ccc(Cl)cc1)OCC(=O)N1CCN(C(=O)c2ccco2)CC1,18,-12%,-9%,-17%,27%,-6%
Cc1[nH]c2ccccc2c1C(Nc1nccs1)c1ccncc1 (stereo not drawn),80,i,-11%,40µM*,0%,-9%
O=S(=O)(c1ccccc1)c1nc(-c2ccccc2)oc1N1CCCCC1,8,nt,78%,22µM*,?,nt
SMILES,HCMV inh,VACV mCherry inh,FMDV antiviral,Sm TGR block,HCV inhibitor,Vaccinia Venus
CC(=O)OCCCNc1cc(SCc2ccco2)c2nonc2c1[N+](=O)[O-],10,11µM*,35µM*,7.1µM*,0%,?
Cc1cc(C)n(Cc2ccc(C(=O)O)cc2)n1,-65*,i,nt,6%,5%,-15%
CCCn1c(SCc2nc3sc(C)c(C)c3c(=O)[nH]2)nc2ccccc2c1=O,-24,-16%,0%,3%,-16%,-12%
Cc1ccc(OCC(=O)NC2CCCc3ccccc32)c(C)c1 (stereo not drawn),-34,-21%,-15%,-11%,1%,-6%
Cc1ccc(O)c(NC(=O)c2noc3c2CCCC3)c1,64,-25%,0%,2%,nt,-15%
COC(=O)C(CC(=O)c1ccc(Br)cc1)n1ccnc1 (stereo not drawn),nt,-12%,nt,0.28µM*,1.3µM*,-5%
COc1ccc(NC(=O)C2(c3ccc(NC(=O)c4ccc(OC)cc4)cc3)CCCC2)cc1,?,i,-17%,1%,?,-12%
O=C(NCc1ccc2c(c1)OCO2)Nc1ccc([N+](=O)[O-])cc1,-61*,-6%,1%,-5%,?,-11%
CC1CN(c2ccc([N+](=O)[O-])c(NCCOc3ccc(Cl)cc3)c2)CC(C)N1 (stereo not drawn),-17,nt,-6%,2%,8.9µM*,nt
COc1cc2c(cc1OC)C(C)N(C(=O)Nc1ccc(F)cc1)CC2 (stereo not drawn),-102*,nt,-15%,-8%,-26%,nt
COc1cc(CN(C)Cc2ccccc2)cc(OC)c1O,16,-3%,-12%,11µM*,12%,-22%
Cc1ccc2nc(NC(=O)C3CCN(S(=O)(=O)c4cnc[nH]4)CC3)sc2c1,?,-15%,?,0%,-14%,-27%
Cc1ccc(C(C#N)c2ccc3c(C(F)(F)F)cc(C(F)(F)F)nc3n2)cc1 (stereo not drawn),-99*,?,?,3%,10µM*,-24%
Cc1cccc(C2Nc3cccc4cccc(c34)N2)c1,50,-17%,23%,20µM*,-1%,-15%
Clc1ccccc1Cn1c(/C=C/c2ccco2)nc2ccccc21,-31,-20%,?,32µM*,?,-13%
O=c1[nH][nH]c(-c2ccccc2)c1C=Nc1ccc(OC(F)(F)F)cc1,51,nt,-7%,0%,3%,nt
Cc1ccc(NC(=O)COC(=O)C2(CC(=O)NC(C)(C)C)CCCC2)cc1C,-8,-16%,?,nt,?,-21%
CCCOCCOC(=O)c1[nH]c2c(c1C)C(=O)CC(c1cc(OC)ccc1OC)C2 (stereo not drawn),-80*,?,?,1%,?,-26%
COc1ccc(-c2cc(NC=O)c3ncc(-c4cccc(OC)c4)n3c2)cc1,-14,-4%,-16%,nt,nt,-18%
COc1cc(CC2COC(c3ccc(O)c(OC)c3)C2COC(C)=O)ccc1O (stereo not drawn),-2,-6%,-17%,40µM*,24%,-6%
COCCN(C(=O)CC1CCCC1)c1c(N)n(CC(C)C)c(=O)[nH]c1=O,-16,-17%,-6%,-5%,19%,-6%
Cc1ccc(S(=O)(=O)NCc2ccc(C(=O)N3CCN(Cc4ccccc4)CC3)cc2)cc1,-93*,-27%,nt,-28%,4µM*,?
